Screens: PubChem, National Center for Advancing Translational Sciences (NCATS)
This is a sample that favours compounds with a hit; in the whole collection about 3.3% have one here.
Sm TGR block – qHTS Assay for the Inhibitors of Schistosoma Mansoni Peroxiredoxins; 3% of 360,000 active; Schistosoma mansoni thioredoxin glutathione reductase (TGR), Q962Y6; Potency, µM (highest dose often 114 µM), actives largely listed as inhibitors; purified TGR, DTNB reduction, TNB absorbance 405 nm; note: nearly all actives have a fitted effect of over 60% in size
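TGR 20 nM + NADPH 100 uM (dispensed conc.), cpd preinc 15 min RT; start with NADPH (500 uM addition) then DTNB (15 mM addition). Kinetic TNB absorbance, 405 nm filter. Four-parameter Hill fit across titration.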
AmpC detergent – qHTS Inhibitors of AmpC Beta-Lactamase (assay with detergent). P00811. AmpC hydrolysis of nitrocefin, absorbance 480 nm, 0.01% Triton. Potency, µM (doses to about 114 µM), actives largely listed as inhibitors. 0.041% of 370,000 active. AID 485294, 2010; note: nearly all actives have a fitted effect of over 25% in size
Target sequence (P00811 whole entry, looked up): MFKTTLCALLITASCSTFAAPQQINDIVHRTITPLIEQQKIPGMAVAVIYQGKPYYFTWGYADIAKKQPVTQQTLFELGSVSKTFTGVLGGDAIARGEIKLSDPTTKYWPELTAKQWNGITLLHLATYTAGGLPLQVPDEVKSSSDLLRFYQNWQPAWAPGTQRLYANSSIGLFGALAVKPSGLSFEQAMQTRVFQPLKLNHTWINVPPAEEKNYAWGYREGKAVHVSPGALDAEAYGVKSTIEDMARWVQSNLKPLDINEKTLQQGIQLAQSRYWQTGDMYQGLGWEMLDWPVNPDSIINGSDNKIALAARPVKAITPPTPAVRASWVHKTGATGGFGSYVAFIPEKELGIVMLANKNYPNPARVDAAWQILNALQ
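20 mM phosphate pH 7.0 + 0.01% (detergent screen) or 0.0001% Triton X-100; 5.3 nM AmpC reagent; cpd preinc 15 min RT; nitrocefin (800 uM stock) to start; A480 q20 s × 4 min; Activity was normalised to no-enzyme and no-compound control wells.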
AmpC no deterg – qHTS Inhibitors of AmpC Beta-Lactamase (assay without detergent); P00811; Potency, µM (doses to about 57.1 µM), usual class: inhibitors; AID 485341, 2010; 0.52% of 330,000 active; AmpC nitrocefin hydrolysis, absorbance 480 nm, 0.0001% Triton; note: nearly all actives have a fitted effect of over 20% in size
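20 mM phosphate pH 7.0 + 0.01% (detergent screen) or 0.0001% Triton X-100; 5.3 nM AmpC reagent; cpd preinc 15 min RT; nitrocefin (800 uM stock) to start; A480 q20 s × 4 min; Activity was normalised to no-enzyme and no-compound control wells.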
Large screens that a line does not name were inactive. Calls come from the whole dose curve; as a rule, active = well fitted curve in the direction sought with a large enough effect; inconclusive = small, poorly fitted or top-dose-only effect, or another doubt; inactive = no such curve, though single readings can be large; an effect the other way counts as inactive or inconclusive.

N/C(=N\N=C\c1ccc(Br)o1)c1nonc1N	Sm TGR block 40µM
O=C(COC(=O)c1c[nH]c(=O)[nH]c1=O)Nc1cccc([N+](=O)[O-])c1	none
CS(=O)(=O)Nc1cccc(C2=NN(C(=O)c3ccco3)C(c3ccco3)C2)c1 (configuration not stated)	none
O=C(OCC#CCSc1nnc(-c2cccc3ccccc23)o1)c1ccc(F)cc1	none
CC(C)(C)c1nc(S(=O)(=O)c2ccc(Cl)cc2)c(N2CCOCC2)o1	Sm TGR block 8.91µM
CC1(OC(=O)CCc2ccccc2)C(=O)C=C2C=C3CCCN3C=C2C1=O (configuration not stated)	Sm TGR block 35.5µM
CC(=O)C[C@H](O)CC(=O)[C@@H]1OC(=O)CCCCC/C=C/Cc2ccccc21	none (no result: Sm TGR block, AmpC detergent)
COc1ccc(/C(O)=C2/C(=O)C(=O)N(CCN3CCNCC3)C2c2cccc([N+](=O)[O-])c2)cc1 (configuration not stated)	none
Cc1c(C(=O)N2CCCC2)oc2c1-c1nn(CC(=O)NC(C)c3ccccc3)cc1CC2 (configuration not stated)	none (no result: AmpC no deterg)
CC1=NN(c2cccc(C(=O)O)c2)C(=O)/C1=C\C=C/c1ccccc1	Sm TGR block 11µM
Cc1nnc(SCc2ccc(CSc3nnc(C)c(=O)[nH]3)cc2)[nH]c1=O	none
O=C(CC1SC2=NCCN2C1=O)Nc1ccc(Cl)cc1 (configuration not stated)	none
CCC(Cc1ccccc1)NC(=O)/C=C/c1ccco1 (configuration not stated)	Sm TGR block 10µM, AmpC detergent inconclusive
O=C(CCc1ccccc1)c1c(O)cc(O)cc1O	AmpC no deterg 17.8µM
COc1ccc(-n2nc(C(=O)NCC(=O)NCCc3ccc(OC)c(OC)c3)c3ccccc3c2=O)cc1Cl	none
O=C(COc1ccc(Cl)cc1)NCC(c1ccco1)S(=O)(=O)c1ccccc1 (configuration not stated)	Sm TGR block inconclusive (no result: AmpC no deterg)
COc1cc(CN2CCc3ccccc3C2)cc([N+](=O)[O-])c1O	none
N#CC(C#N)=Cc1ccc(C=C(C#N)C#N)cc1	Sm TGR block 2.2µM
CN1CCN(C(=O)CNC(=O)C23CC4CC(CC(C4)C2)C3)CC1	none (no result: Sm TGR block, AmpC detergent)
CC(C)(C)N1C(=O)NC(=O)/C(=C\c2ccc3c(c2)CCN3CCCCl)C1=O	Sm TGR block inconclusive
Cc1cc2c(c(=O)n1Cc1ccccn1)C(C(C)C)C(C#N)=C(N)O2 (configuration not stated)	none
Oc1cccc(/C=N/Nc2cc(N3CCOCC3)nc(N3CCOCC3)n2)c1	none
CN(Cc1ccccc1)C(=O)C1CCN(S(=O)(=O)c2ccc(-n3cnnn3)cc2)CC1	none
CCOC(=O)C1=C(N)Oc2cc(O)ccc2C1c1cccc([N+](=O)[O-])c1 (configuration not stated)	none (no result: Sm TGR block)
Cc1ccc(C)c(S(=O)(=O)Nc2ccc(O)c(C(=O)O)c2)c1	none
O=C1NC(=Nc2cccc(O)c2)S/C1=C\c1cccnc1	Sm TGR block 8.9µM
COc1ccc(N2C(=O)/C(=C\c3ccco3)N=C2SCC(=O)NC(C)C)cc1Cl	none
COc1ccccc1C1C(C#N)=C(N)Oc2cc(C)n(CCCn3ccnc3)c(=O)c21 (configuration not stated)	Sm TGR block 50µM
Cc1cccc(C)c1Nc1nnc(SCC(=O)c2ccc(Br)s2)s1	none
O=C(Nc1ccc(Cl)c(Cl)c1)c1ccc(Cl)c(Cl)c1	none
COC(=O)C1=C(C)NC(=O)NC1c1ccc(-c2ccc(Cl)cc2)o1 (configuration not stated)	Sm TGR block 14µM
CCc1ccc(Sc2cc(C(=O)NCCN3CCOCC3)c3ccccc3n2)cc1	none
CC(=O)NC(Cc1ccccc1C)C(=O)NC1CCN(C(=O)c2cccc(C)c2)CC1 (configuration not stated)	none
CCOc1ccccc1NS(=O)(=O)c1cccs1	none
CCOc1ccccc1C1C(C#N)=C(N)Oc2cc(C)n(Cc3ccccn3)c(=O)c21 (configuration not stated)	Sm TGR block 35µM, AmpC detergent inconclusive
COc1ccccc1C(C)NC(=O)c1cc(S(=O)(=O)N2CCCCC2)ccc1C (configuration not stated)	none
Cc1cc(Oc2ccc(N)cn2)cc(C)c1Cl	Sm TGR block 40µM
C#CCOCCOCCOCCNc1nc(N2CCOCC2)nc(N2CCN(C(=O)CCCCCCCCCCNC(=O)[C@H](CO)n3cc(CCCCCN)nn3)CC2)n1	AmpC detergent inconclusive
O=C(/C=C/c1ccncc1)c1ccc2c(c1)OCCO2	Sm TGR block 45µM
O=C(N=C1c2ccccc2CN1c1ccc(F)c(F)c1)c1cccnc1	Sm TGR block 45µM
CN1CCN(c2ccc(/C=C3\C(=O)NC(=S)N(c4cccc(Br)c4)C3=O)o2)CC1	AmpC detergent inconclusive
CC(C)(CC(=O)O)CC(=O)Nc1cc(C(F)(F)F)cc(C(F)(F)F)c1	none
Cc1ccc(NC(=O)c2ccc(-n3cncn3)c([N+](=O)[O-])c2)cc1	none
Cc1cccnc1NC(=O)c1cc2ccccc2oc1=O	none
CCCNC(=O)C1(S(=O)(=O)c2ccccc2)CC=CC1	none
CCCc1cc(=O)oc2cc(OC(C)C(=O)NCc3ccccn3)c(Cl)cc12 (configuration not stated)	none
COc1cccc(CNC(=O)CCC2CCCN(C3CCOCC3)C2)c1 (configuration not stated)	Sm TGR block 4.47µM
C[C@H](CCCC/C=C/C(=O)O)O[C@@H]1O[C@@H](C)[C@H](O)C[C@H]1O	Sm TGR block 56.2µM
O=C(N=C1c2ccccc2CN1c1cccc(Cl)c1)c1cccnc1	AmpC detergent inconclusive
CCNC(=O)CSc1nnc(-c2ccccc2Br)n1-c1cccc(C(F)(F)F)c1	none
Cc1ccc(CN(C(=O)COc2cccc([N+](=O)[O-])c2)c2ccccn2)cc1	none (no result: AmpC no deterg)
O=c1[nH]cc(C(F)(F)F)cc1NS(=O)(=O)c1ccccc1[N+](=O)[O-]	AmpC detergent inconclusive
CCc1ccccc1N1C(=O)CC(Sc2nccc(C)n2)C1=O (configuration not stated)	Sm TGR block 39.8µM
CCc1ccccc1NC(=O)C1CCCN(c2nccc(C)n2)C1 (configuration not stated)	AmpC detergent inconclusive
Cc1cccc(C)c1NC(=O)CNC(=O)CNC(=O)Cc1cccc2ccccc12	Sm TGR block 6.3µM
O=C(CSc1nnc(CNC(=O)c2cccc(C(F)(F)F)c2)o1)NCc1ccco1	AmpC detergent inconclusive
CCCCNC(=O)CSc1nc2nc(C)c(Cc3c(F)cccc3Cl)c(C)n2n1	none (no result: AmpC no deterg)
CC(=O)n1cc([C@@H]2C=C(C(=O)NCc3ccccc3)O[C@H](OCCCCO)C2)c2ccccc21	Sm TGR block 50µM
COCCCn1c(=S)[nH]c2sc3c(c2c1=O)CCCS3	none
